Test results as given in PubChem BioAssay (NCATS).
Results filed as inconclusive are left out. Entries that show only a call come without a potency. Activity calls are given as the source filed them. Calls come from the whole dose curve; as a rule, active = well fitted curve in the direction sought with a large enough effect; inconclusive = small, poorly fitted or top-dose-only effect, or another doubt; inactive = no such curve, though single readings can be large; an effect the other way counts as inactive or inconclusive.

molecular target: Chromobox protein homolog 1 (Homo sapiens) (UniProt P83916); experiment: qHTS Validation Assay for Inhibitors of HP1-beta Chromodomain Interactions with Methylated Histone Tails (AID 488953); settings: HP1-beta chromodomain / methylated histone peptide binding assay; series mostly up to 114 µM; note: nearly all actives have a fitted effect of over 50% in size; note: potency is the fitted concentration of half-maximal effect
Summary of the method: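 HP1-beta (50 nM) preformed 30 min with biotinylated H3(1-18)K9me3 peptide (50 nM) in PBS pH 7.4, 0.01% Tween-20. Compounds added for 30 min at room temperature. Complex disruption read by AlphaScreen with streptavidin donor/nickel chelate acceptor beads (10 ug/mL each).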

Chromobox protein homolog 1 (Homo sapiens), sequence (P83916 whole entry, looked up): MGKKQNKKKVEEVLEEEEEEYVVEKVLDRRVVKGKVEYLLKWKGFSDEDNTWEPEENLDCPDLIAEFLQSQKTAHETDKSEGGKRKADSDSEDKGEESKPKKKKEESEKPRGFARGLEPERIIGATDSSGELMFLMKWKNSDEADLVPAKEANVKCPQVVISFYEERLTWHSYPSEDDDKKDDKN

Row | SMILES | Potency
1 | NC(CO)C(=O)NNCc1ccc(O)c(O)c1O (stereo not given) | 35.5 µM (active)
2 | CCN1CCCC1CNC(=O)c1cc(S(=O)(=O)CC)c(N)cc1OC (stereo not given) | inactive
3 | COc1cc2nc(N3CCN(C(=O)c4ccco4)CC3)nc(N)c2cc1OC | inactive
4 | CC12CC3CC(C)(C1)CC(N)(C3)C2 | inactive
5 | Cc1cn([C@H]2C[C@H](N=[N+]=[N-])[C@@H](CO)O2)c(=O)[nH]c1=O | inactive
6 | CN(C)CCCN1c2ccccc2CCc2ccc(Cl)cc21 | inactive
7 | CN1CCN(CCCN2c3ccccc3Sc3ccc(Cl)cc32)CC1 | 31.6 µM (active)
8 | CC(C)Cc1ccc(C(C)C(=O)O)cc1 (stereo not given) | inactive

molecular target: Methanococcus maripaludis chaperonin (MmCpn) (UniProt Q6LX38); experiment: High-Throughput Screening for Modulators of Cytosolic Chaperonin Activity: MmCpn Primary Screen (AID 488978); settings: Purified MmCpn ATPase activity, ADP HTRF detection, 10 min; series mostly up to 76.9 µM
Summary of the method: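 HTRF readout (320 nm excitation, 590/665 nm emission) of ADP generated by 50 nM MmCpn hydrolysing 30 uM ATP during 10 min at 37C; compound preincubated 5 min RT.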

Methanococcus maripaludis chaperonin (MmCpn), sequence (Q6LX38 1-543): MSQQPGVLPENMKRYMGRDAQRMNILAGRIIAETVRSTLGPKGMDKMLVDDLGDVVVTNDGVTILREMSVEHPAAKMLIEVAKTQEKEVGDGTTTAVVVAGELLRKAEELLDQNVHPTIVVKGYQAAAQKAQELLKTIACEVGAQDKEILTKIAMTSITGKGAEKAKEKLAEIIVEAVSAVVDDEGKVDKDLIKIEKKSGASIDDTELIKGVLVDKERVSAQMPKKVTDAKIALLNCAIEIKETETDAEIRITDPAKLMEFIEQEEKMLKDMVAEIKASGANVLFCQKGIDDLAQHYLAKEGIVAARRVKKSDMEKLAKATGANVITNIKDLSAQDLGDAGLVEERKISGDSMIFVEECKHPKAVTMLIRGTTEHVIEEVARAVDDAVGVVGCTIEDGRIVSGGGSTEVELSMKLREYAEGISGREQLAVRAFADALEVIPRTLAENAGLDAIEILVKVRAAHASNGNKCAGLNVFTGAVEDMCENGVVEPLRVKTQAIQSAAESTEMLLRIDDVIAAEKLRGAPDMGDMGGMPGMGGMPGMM

Row | SMILES | outcome
9 | CN1CCN2c3ccccc3Cc3ccccc3C2C1 (stereo not given) | inactive
10 | CN1CCN(C2=Nc3cc(Cl)ccc3Nc3ccccc32)CC1 | inactive
11 | CCOC(=O)Nc1ccc(NCc2ccc(F)cc2)nc1N | inactive
12 | NC(CO)C(=O)NNCc1ccc(O)c(O)c1O (stereo not given) | inactive
13 | CC(CCc1ccc(O)cc1)NCCc1ccc(O)c(O)c1 (stereo not given) | inactive
14 | OCCN1CCN(CCCN2c3ccccc3Sc3ccc(C(F)(F)F)cc32)CC1 | inactive
15 | CCN1CCCC1CNC(=O)c1cc(S(=O)(=O)CC)c(N)cc1OC (stereo not given) | inactive
16 | COc1ccccc1OCCNCC(O)COc1cccc2[nH]c3ccccc3c12 (stereo not given) | inactive
17 | O=c1c(O)c(-c2ccc(O)c(O)c2)oc2cc(O)cc(O)c12 | inactive
18 | COc1cc2nc(N3CCN(C(=O)c4ccco4)CC3)nc(N)c2cc1OC | inactive
19 | CN(C)C(=O)C(CCN1CCC(O)(c2ccc(Cl)cc2)CC1)(c1ccccc1)c1ccccc1 | inactive
20 | CC12CC3CC(C)(C1)CC(N)(C3)C2 | inactive
21 | Cc1cnc(C(=O)NCCc2ccc(S(=O)(=O)NC(=O)NC3CCCCC3)cc2)cn1 | inactive
22 | Cc1cn([C@H]2C[C@H](N=[N+]=[N-])[C@@H](CO)O2)c(=O)[nH]c1=O | inactive
23 | COc1ccc(CCN(C)CCCC(C#N)(c2ccc(OC)c(OC)c2)C(C)C)cc1OC (stereo not given) | inactive
24 | NCCCCCC(=O)O | inactive
25 | CC(COc1ccccc1)N(CCCl)Cc1ccccc1 (stereo not given) | inactive
26 | O=C1Cc2cc(CCN3CCN(c4nsc5ccccc45)CC3)c(Cl)cc2N1 | inactive
27 | CN(C)CCCN1c2ccccc2CCc2ccc(Cl)cc21 | inactive
28 | CC[N+](CC)(CC)CCOc1cccc(OCC[N+](CC)(CC)CC)c1OCC[N+](CC)(CC)CC | inactive
29 | CN1CCN(CCCN2c3ccccc3Sc3ccc(Cl)cc32)CC1 | inactive
30 | CN1C(C(=O)Nc2ccccn2)=C(O)c2ccccc2S1(=O)=O | inactive
31 | CC(C)C(=O)Nc1ccc([N+](=O)[O-])c(C(F)(F)F)c1 | inactive
32 | CC(C)Cc1ccc(C(C)C(=O)O)cc1 (stereo not given) | inactive
33 | CN1C2CCC1CC(OC(=O)C(CO)c1ccccc1)C2 (stereo not given) | inactive
34 | O=C(CCCN1CCC(O)(c2ccc(Cl)cc2)CC1)c1ccc(F)cc1 | inactive

molecular target: Transient receptor potential cation channel subfamily V member 1 (Homo sapiens) (UniProt Q8NER1); experiment: HTS Assay for Compounds that Act as Enhancers of the Vanilloid Receptor 1 (AID 488979); settings: TRPV1-expressing cells, enhancer of channel activity, stimulated with capsaicin at EC20; series mostly up to 41.7 µM
Summary of the method: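 Calcium influx kinetics via Fluo-8 (480/520 nm) in TRPV1-expressing cells, 2000/well cultured overnight at 35.5C. Compound-alone read 3 min (agonist phase), followed by EC20 capsaicin challenge for 2 min (enhancer phase).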

Transient receptor potential cation channel subfamily V member 1 (Homo sapiens), sequence (Q8NER1 whole entry, looked up): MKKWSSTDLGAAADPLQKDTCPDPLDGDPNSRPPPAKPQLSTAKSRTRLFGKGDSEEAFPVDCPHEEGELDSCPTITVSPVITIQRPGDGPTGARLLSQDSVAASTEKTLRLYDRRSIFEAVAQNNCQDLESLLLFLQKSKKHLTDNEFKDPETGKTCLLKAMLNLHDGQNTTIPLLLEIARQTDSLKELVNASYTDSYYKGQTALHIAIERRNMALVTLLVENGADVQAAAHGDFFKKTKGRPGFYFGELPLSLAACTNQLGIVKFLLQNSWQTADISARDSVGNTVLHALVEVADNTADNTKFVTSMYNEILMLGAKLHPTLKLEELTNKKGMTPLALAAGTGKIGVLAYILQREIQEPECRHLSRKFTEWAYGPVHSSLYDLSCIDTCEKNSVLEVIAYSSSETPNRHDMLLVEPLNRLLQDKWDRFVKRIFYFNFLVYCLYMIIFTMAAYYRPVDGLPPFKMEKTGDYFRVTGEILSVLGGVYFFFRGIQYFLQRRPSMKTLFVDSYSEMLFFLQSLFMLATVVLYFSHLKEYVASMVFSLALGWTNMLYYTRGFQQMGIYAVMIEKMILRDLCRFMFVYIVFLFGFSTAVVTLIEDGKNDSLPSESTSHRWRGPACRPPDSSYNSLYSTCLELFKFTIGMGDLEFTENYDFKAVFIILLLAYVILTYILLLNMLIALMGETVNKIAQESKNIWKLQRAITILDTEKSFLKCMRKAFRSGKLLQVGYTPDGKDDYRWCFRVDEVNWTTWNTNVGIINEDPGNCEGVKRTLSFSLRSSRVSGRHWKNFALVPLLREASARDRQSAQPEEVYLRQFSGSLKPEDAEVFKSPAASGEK

Row | SMILES | outcome
35 | CN1CCN2c3ccccc3Cc3ccccc3C2C1 (stereo not given) | inactive
36 | CCOC(=O)Nc1ccc(NCc2ccc(F)cc2)nc1N | inactive
37 | CC(CCc1ccc(O)cc1)NCCc1ccc(O)c(O)c1 (stereo not given) | inactive
38 | O=c1c(O)c(-c2ccc(O)c(O)c2)oc2cc(O)cc(O)c12 | inactive
39 | Cc1cnc(C(=O)NCCc2ccc(S(=O)(=O)NC(=O)NC3CCCCC3)cc2)cn1 | inactive
40 | NCCCCCC(=O)O | inactive
41 | CC(COc1ccccc1)N(CCCl)Cc1ccccc1 (stereo not given) | inactive
42 | CC[N+](CC)(CC)CCOc1cccc(OCC[N+](CC)(CC)CC)c1OCC[N+](CC)(CC)CC | inactive
43 | CN1C(C(=O)Nc2ccccn2)=C(O)c2ccccc2S1(=O)=O | inactive
44 | CC(C)C(=O)Nc1ccc([N+](=O)[O-])c(C(F)(F)F)c1 | inactive
45 | CN1C2CCC1CC(OC(=O)C(CO)c1ccccc1)C2 (stereo not given) | inactive

molecular target: Thyrotropin receptor (Homo sapiens) (UniProt P16473); experiment: qHTS Assay for Antagonists of the Thyroid Stimulating Hormone Receptor (AID 488980); settings: TSHR-expressing cells, cAMP antagonist read-out; series mostly up to 57.5 µM
Summary of the method: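 Inhibition of TSH-stimulated cAMP accumulation was quantified by homogeneous time-resolved FRET in TSHR-transfected HEK293 cells. Agonist: TSH, 4 nM final (EC80).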

Thyrotropin receptor (Homo sapiens), sequence (P16473 whole entry, looked up): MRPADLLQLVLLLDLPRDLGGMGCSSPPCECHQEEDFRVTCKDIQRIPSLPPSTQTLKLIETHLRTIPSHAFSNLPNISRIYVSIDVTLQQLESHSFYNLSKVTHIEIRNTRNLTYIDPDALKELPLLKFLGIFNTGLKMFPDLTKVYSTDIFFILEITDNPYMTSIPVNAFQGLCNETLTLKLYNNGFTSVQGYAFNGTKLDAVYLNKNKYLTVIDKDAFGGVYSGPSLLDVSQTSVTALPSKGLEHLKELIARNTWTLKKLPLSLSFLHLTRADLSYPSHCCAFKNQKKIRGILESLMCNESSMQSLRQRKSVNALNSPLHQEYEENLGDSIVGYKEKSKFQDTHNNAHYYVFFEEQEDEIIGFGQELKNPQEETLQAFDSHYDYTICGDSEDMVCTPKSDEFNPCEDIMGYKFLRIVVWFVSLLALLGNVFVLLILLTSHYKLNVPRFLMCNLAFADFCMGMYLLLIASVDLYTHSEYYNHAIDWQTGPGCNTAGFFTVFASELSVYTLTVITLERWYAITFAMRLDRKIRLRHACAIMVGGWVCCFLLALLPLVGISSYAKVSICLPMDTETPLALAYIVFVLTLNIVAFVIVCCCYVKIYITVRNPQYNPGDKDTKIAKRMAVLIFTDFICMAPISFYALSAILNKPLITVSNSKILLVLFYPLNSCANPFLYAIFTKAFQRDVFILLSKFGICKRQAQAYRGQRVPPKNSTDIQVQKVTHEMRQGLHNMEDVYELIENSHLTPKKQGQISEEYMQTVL

Row | SMILES | outcome
46 | CN1CCN2c3ccccc3Cc3ccccc3C2C1 (stereo not given) | inactive
47 | CN1CCN(C2=Nc3cc(Cl)ccc3Nc3ccccc32)CC1 | inactive
48 | CCOC(=O)Nc1ccc(NCc2ccc(F)cc2)nc1N | inactive
49 | NC(CO)C(=O)NNCc1ccc(O)c(O)c1O (stereo not given) | inactive
50 | CC(CCc1ccc(O)cc1)NCCc1ccc(O)c(O)c1 (stereo not given) | inactive
51 | OCCN1CCN(CCCN2c3ccccc3Sc3ccc(C(F)(F)F)cc32)CC1 | inactive
52 | O=c1c(O)c(-c2ccc(O)c(O)c2)oc2cc(O)cc(O)c12 | inactive
53 | COc1cc2nc(N3CCN(C(=O)c4ccco4)CC3)nc(N)c2cc1OC | inactive
54 | CC12CC3CC(C)(C1)CC(N)(C3)C2 | inactive
55 | Cc1cnc(C(=O)NCCc2ccc(S(=O)(=O)NC(=O)NC3CCCCC3)cc2)cn1 | inactive
56 | COc1ccc(CCN(C)CCCC(C#N)(c2ccc(OC)c(OC)c2)C(C)C)cc1OC (stereo not given) | inactive
57 | NCCCCCC(=O)O | inactive
58 | CC(COc1ccccc1)N(CCCl)Cc1ccccc1 (stereo not given) | inactive
59 | CN(C)CCCN1c2ccccc2CCc2ccc(Cl)cc21 | inactive
60 | CC[N+](CC)(CC)CCOc1cccc(OCC[N+](CC)(CC)CC)c1OCC[N+](CC)(CC)CC | inactive
61 | CN1CCN(CCCN2c3ccccc3Sc3ccc(Cl)cc32)CC1 | inactive
62 | CN1C(C(=O)Nc2ccccn2)=C(O)c2ccccc2S1(=O)=O | inactive
63 | CC(C)C(=O)Nc1ccc([N+](=O)[O-])c(C(F)(F)F)c1 | inactive
64 | CC(C)Cc1ccc(C(C)C(=O)O)cc1 (stereo not given) | inactive
65 | O=C(CCCN1CCC(O)(c2ccc(Cl)cc2)CC1)c1ccc(F)cc1 | inactive
